Screening results: PubChem BioAssay, National Center for Advancing Translational Sciences (NCATS)
A selection: hits, their analogues and other compounds. The true share with any hit is near 12%.
HCV inh – blocks hepatitis C virus. Huh7.5.1 HCVcc-Cre infection, luciferase reporter, 44 h. Potency, µM (series often up to 41.8 µM), hits mostly inhibitors. actives 3.4% (n = 340,000)
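Cells seeded at 1,000/well and cultured 4 h, then compounds added followed by HCVcc-Cre virus (~0.5 moi). After 44 h further culture, luciferase substrate was added, plates held 15 min at room temperature, and luminescence read for 15 sec.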
NS1 function inh – influenza NS1 inhibition | Potency, µM (highest dose often 46.1 µM) | actives 0.4% (n = 270,000); calls by dose curve; also: actives are rising curves; nearly all actives have a fitted effect of over 50% in size
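In this qHTS, NS1 from influenza A is expressed in budding yeast, where it slows growth. Cells are switched from glucose to 2% galactose medium (pH 6.0, -URA), treated with compound, and growth recovery is read at OD600.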
AMA1-RON2 inh – disrupts binding of P. falciparum AMA1 to RON2 | AlphaScreen AMA1-biotinylated RON2 peptide binding | Potency, µM (titrated, usually from 58.2 µM), most hits filed as inhibitors | actives 0.2% (n = 360,000); also: nearly all actives have a fitted effect of over 45% in size
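AMA1 (3D7) with his tag at 25 nM final met compounds first, then biotinylated RON2 peptide at 25 nM; detection used donor plus acceptor beads, 10 µg/mL apiece, read by AlphaScreen after 30 min at room temperature.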
Pf growth 96h – P. falciparum growth inhibition at 96 hours. P. falciparum luciferase reporter growth, 96 h. Potency, µM (top dose mostly 28.7 µM), usual class: inhibitors. actives 6.9% (n = 320,000)
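Erythrocytes infected with luciferase-expressing P. falciparum were dispensed at 2% hematocrit and 0.05% parasitemia (final), then incubated with compounds 96 hours at 37 C in 5% CO2. Luminescence after detection reagent addition reported growth.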
Pf growth 48h – inhibits P. falciparum growth in the first generation, 48 h; Potency, µM (titrated, usually from 28.7 µM), usual class: inhibitors; P. falciparum luciferase growth in erythrocytes, 48 h; actives 5.9% (n = 310,000); AID 504832
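Here the parasites carry a stable luciferase gene and grow inside erythrocytes in Albumax-based RPMI medium with compound for one erythrocytic cycle. Activity is scored as loss of luminescent signal.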
SARS PLP yeast – SARS-CoV PLP inhibition in yeast; S. cerevisiae expressing SARS-CoV PLpro, growth rescue; Potency, µM (top dose mostly 32.9 µM), usual class: activators; actives 0.19% (n = 330,000); AID 485353; calls by dose curve; also: nearly all actives have a fitted effect of over 55% in size
A number is an active result; n = inactive; u = inconclusive; x = no result shown; [ ] = another dose, or the depositor's remark. Unless noted, calls follow the shape of the dose curve; as a rule, active = well fitted curve in the direction sought with a large enough effect; inconclusive = small, poorly fitted or top-dose-only effect, or another doubt; inactive = no such curve, though single readings can be large; an effect the other way counts as inactive or inconclusive.

SMILES	HCV inh	NS1 function inh	AMA1-RON2 inh	Pf growth 96h	Pf growth 48h	SARS PLP yeast
Cc1cc(C)c(CSc2ncc(-c3ccc([N+](=O)[O-])cc3)[nH]2)c(C)c1	11.2µM	n	u	u	u	n
CCCCC(CC)CNC(=O)c1cccs1 (stereo unspecified)	n	n	n	4.65µM	5.22µM	n
Cc1cccc(/C=N/NC(=O)c2ccc(Br)cc2)c1	n	n	n	n	n	n
O=C1O[C@@H]([C@@H](O)CO)[C@@H](O)[C@H]1O	x	x	x	n	n	x
CCOc1ccccc1OCCCC(=O)Nc1ccc(Cl)c(S(=O)(=O)N2CCOCC2)c1	7.9µM	x	n	7.4µM	9.3µM	n
Cc1ccc(S(=O)(=O)N2CCN(C)CC2)c(C)c1	n	n	n	2.6µM	n	n
O=[N+]([O-])c1cccc(CN2CCC(Cc3ccccc3)CC2)c1	n	n	u	n	n	n
CC(C)Oc1cc(F)ccc1-c1cc(C(=O)NCc2cccnc2)[nH]n1	x	x	n	x	x	x
NC(=O)Cn1ccc(O)c(Cc2ccc(Cl)cc2Cl)c1=O	n	n	n	n	n	n
O=C(N/C(=C\c1ccc(Br)cc1)C(=O)N1CCOCC1)c1ccc([N+](=O)[O-])cc1	n	n	n	n	n	n
Cc1c(NCc2nc3ccccc3[nH]2)c(=O)n(-c2ccccc2)n1C	n	n	n	13.1µM	n	n
O=C(COC(=O)CNC(=O)c1ccc(Br)o1)Nc1ccccc1OC(F)F	n	x	n	n	n	n
C=C(C)Cn1c(N2CCN(c3ccc(OC)cc3)CC2)nc2c1c(=O)n(C)c(=O)n2C	u	x	n	n	n	n
Cc1ccc(S(=O)(=O)Nc2ccc(C(=O)Nc3ccncc3)cc2)cc1	n	n	n	10µM	n	n
COc1cc(/C=N/NC(=O)c2cn(-c3cccc(C)n3)cn2)ccc1O	u	x	n	n	n	n
O=C(O)C[C@H](S)C(=O)O	x	n	x	x	x	x
O=C(Cc1ccc(NC(=O)C2CCN(C(=O)c3ccccc3)CC2)cc1)Nc1ccc(C(=O)N2CCOCC2)cc1	n[8.37 µM]	x	n	x	x	x
Cc1ccc2nc(C)cc(N/N=C/c3cccnc3)c2c1	n	n	n	n	n	n
CC1(C)CC2(CC(c3ccccc3)c3ccc(O)cc3O2)NC(=S)N1 (stereo unspecified)	u	n	n	u	n	n
Cc1noc2ncnc(Oc3cc(Cl)ccc3Cl)c12	13µM	n	n	13µM	u	n
Cc1ccc(C(C)(C)NC(=O)C2CCC(=O)N(CC3CCCCC3)C2)cc1 (stereo unspecified)	n	n	n	u	n	n
COCCNC(=O)C1CCCN(C(=O)c2ccc3ccccc3n2)CC1 (stereo unspecified)	x	x	n	x	x	x
Cc1cc(C)cc(N(CC(=O)NCc2ccccc2)C(=O)CCC(=O)Nc2ccccn2)c1	u	n	n	n	2.08µM	n
CCOC(=O)c1cccc(NC(=O)Cn2nc(C)n3cccc3c2=O)c1	n	n	n	u	n	n
Cc1ccc(-c2nnn(C(C)C(=O)N3c4ccccc4CCc4ccccc43)n2)cc1 (stereo unspecified)	u	n	n	12µM	u	n
SMILES	HCV inh	NS1 function inh	AMA1-RON2 inh	Pf growth 96h	Pf growth 48h	SARS PLP yeast
CC1=C(C(=O)Nc2ccc(F)cc2)C(c2cccc(C)c2)n2nc(CCCO)nc2N1 (stereo unspecified)	n	n	n	6.6µM	n	n
Cn1c(=O)oc2cc(S(=O)(=O)NCCC(=O)N3CC=C(c4ccccc4)CC3)ccc21	n	n	n	n	u	n
CC(C(=O)N1CCN(Cc2ccc3c(c2)OCO3)CC1)c1ccc([N+](=O)[O-])cc1 (stereo unspecified)	n	x	n	n[5.75 µM]	n	n
CN1CCN(c2nc3c(c(=O)n(C)c(=O)n3C)n2Cc2ccc(Cl)cc2)CC1	n	n	n	0.12µM	n	n
Cc1nn(Cc2ccc(Cl)cc2Cl)c(C)c1NC(=O)c1sc2ccccc2c1Cl	n	n	n	n	n	n
COc1cccc(C(=O)Cn2c(=O)n(CC3CCCO3)c(=O)c3ccccc32)c1 (stereo unspecified)	n	n	n	12µM	x	n[6.58 µM]
COCc1ccc(CN2CCCC(C(=O)Nc3ccc(-c4cscn4)cc3)C2)o1 (stereo unspecified)	n	n	n	n	u	n
Cc1cccn2c(CN3CCNC(=O)CC3)c(C(=O)N(C)CCc3ccccc3)nc12	n	n	n	1.9µM	n	n
COc1ccccc1CC(=O)Nc1ccc2c(c1)OC1(CCCC1)O2	12.6µM	x	n	x	x	n
Cc1cc(O)cc2c1C(c1ccc(F)cc1)CC1(CC(C)(C)NC(=S)N1)O2 (stereo unspecified)	22µM	n	n	n	u	n
O=C(CCNC(=O)c1ccc(Cl)cc1)NCC(c1ccco1)N1CCCC1 (stereo unspecified)	n	x	n	u	12µM	n
COCCCn1c(-c2ccc(OC)cc2)cc(C(=O)NC2CCCCCCC2)c1C	u	n	n	15µM	13µM	n
C=CCc1cccc(/C=N/NC(=O)CNc2ccccc2)c1O	u	n	n	u	u	x
C(=N\N(c1ccccc1)c1ccccc1)/c1ccc(N2CCOCC2)s1	n	u	n	8.28µM	u	n
COc1ccc(S(=O)(=O)N(C)C[C@H]2Oc3ccc(NS(=O)(=O)c4cn(C)cn4)cc3C(=O)N([C@H](C)CO)C[C@@H]2C)cc1	n	x	n	x	x	n
CC(=O)c1ccc(NC(=S)NCc2ccc(Cl)cc2Cl)cc1	u	x	n	u	n	n
CCOc1ccc(C2N(c3ccc(F)cc3)C(=O)C3CCCN32)cc1 (stereo unspecified)	n	n	n	4.15µM	x	n
C/C(=N\NC(=O)Cc1cccc2ccccc12)c1ccncc1	n	n	n	u	n	n
Cc1ccc(NC(=O)CCNS(=O)(=O)c2cccc3nsnc23)cc1F	n	n	n	n	n	n
CN1CCc2c(sc3nc(NN)n(Cc4ccccc4)c(=O)c23)C1	u	n	n	2.1µM	3.7µM	n
COc1ccc(OCC(=O)Nc2c(C(=O)N(CCN(C)C)Cc3ccco3)oc3ccccc23)cc1	u	n	n	10µM	u	n
CCCN1CCc2c(sc3nc(SCC)n(-c4ccccc4)c(=O)c23)C1	n	n	n	0.26µM	1.3µM	n
O=C(CSC1=NC2(CCCCC2)N=C1c1ccccc1)Nc1ccc2c(c1)OCCO2	11µM	n	n	u	10µM	n
